# From PubChem BioAssay (NCATS)
# Results filed as inconclusive are left out. Unmarked numbers belong to inactive results. Active and inactive are the calls of the source. Calls come from the whole dose curve; as a rule, active = well fitted cell-killing curve with a large enough effect; inconclusive = small, poorly fitted or top-dose-only effect; inactive = flat fitted curve, though single readings scatter.
# Experiment: Cell Viability - LYMP1-003 - Assay at 40 hr (AID 964); note: nearly all actives have a fitted effect of over 60% in size
# Settings: LYMP1-003 lymphoblastoid viability; series mostly up to 92.2 µM; activity change, negative = cytotoxic: at the top concentration
# From the text: NIH Chemical Genomics Center [NCGC]
# NIH Molecular Libraries Screening Centers Network [MLSCN]
# National Institutes of Environmental Health Sciences [NIEHS]
# National Toxicology Program [NTP]
# We have developed a 1536-well cell-based assay for quantitative high throughput screening (qHTS) against a number of cell lines to determine in vitro cytotoxicity of small molecules. This particular assay uses a human lymphoblastoid cell line (LYMP1-003) purchased from Coriell Institute for Medical Research.
# NCGC Assay Protocol Summary:
# The CellTiter-Glo luminescent cell viability assay (Promega) is a homogeneous method to measure the number of viable cells in culture. The end point readout of this assay is based on quantitation of intracellular ATP, an indicator of metabolic activity, using the luciferase reaction. Luciferase catalyzes the oxidation of beetle Luciferin to oxyluciferin and light in the presence of ATP. The luminescent signal is proportional to amount of ATP present.
# Using the CellTiter-Glo luminescent cell viability assay, the amount of cellular ATP was measured in the lymphoblastoid cell line with complete culture medium following compound treatment for 40 hours. The assay was performed in opaque white Kalypsys 1536-well plates. In the screen, tetraoctylammonium bromide was used as positive control. Library compounds were measured for their ability to cause acute toxicity in the cell line, as reflected by a decrease in intracellular ATP levels, in a concentration-dependent manner. […] AC50 values were determined from concentration-response data modeled with the standard Hill equation.
# qHTS protocol for CellTiter Glo lymphoblastoid cellular assay
# [Step] [Parameter] [Value] [Description]
# 1. Reagent; 5 uL; 2500 lymphoblastoid cells/well
# 2. Time; 5 hr; 37 C incubation
# 4. Controls; 23 nL; Tetraoctylammonium bromide 6.4pM to 92 uM
# 5. Time; 40 hr; 37 C incubation
# 6. Reagent; 5 uL; CellTiter Glo reagent
# 7. Time; 30 min; Room Temperature
# 8. Detection; Luminescence; Viewlux plate reader
# Keywords: cell viability, cytotoxicity, lymphoblastoid cell line, luminescence, NTPHTS, NTPHTS_NCGC, NIEHS, DSSTox, MLSMR, MLSCN, NIH Roadmap, qHTS, NCGC
# % is set by controls: 0 for no effect and ±100 for the full control effect; potency is the fitted concentration of half-maximal effect.
SMILES,Potency,"activity change, negative = cytotoxic"
COC(=O)[C@H]1[C@H]2C[C@@H]3c4[nH]c5cc(OC)ccc5c4CCN3C[C@H]2C[C@@H](OC(=O)c2cc(OC)c(OC)c(OC)c2)[C@@H]1OC,39.8 µM (active),–
CN=C(NC#N)NCCSCc1nc[nH]c1C,–,-4.8%
CCCCNC(=O)NS(=O)(=O)c1ccc(C)cc1,–,-6.86%
Nc1ncn([C@@H]2O[C@H](CO)[C@@H](O)[C@H]2O)c(=O)n1,12.6 µM (active),–
NC(=O)N1c2ccccc2C=Cc2ccccc21,–,-8.36%
COc1cc(Cc2cnc(N)nc2N)cc(OC)c1OC,–,-6.57%
NC(=Nc1ccccc1)Nc1ccccc1,–,-17.2%
CCCCOCCOCCOCc1cc2c(cc1CCC)OCO2,–,-1.41%
O=c1[nH]c(=O)n([C@H]2C[C@H](O)[C@@H](CO)O2)cc1Br,–,-18.8%
COc1ccc(CN(CCN(C)C)c2ccccn2)cc1,–,-10.5%
